Results published in PubChem BioAssay (EPA / NIEHS).
Results filed as inconclusive are left out. Some structures have more than one record in an assay (separate samples or runs), and their calls can disagree. The source made the active and inactive calls. Rule for the calls, unless noted: active = hit-call score of the fitted dose curve at least 0.9, where 1 is the maximum; inactive = score below 0.9.

Columns and labels:
[1] = read-out: Signal transducer and activator of transcription 3 (Homo sapiens) (UniProt P40763); assay: LTEA_HepaRG_STAT3: Life Technologies and Expression Analysis (LTEA) Assay for Signal transducer and activator of transcription (STAT3) using HepaRG (AID 2283529); settings: mRNA level, 48 h; actives raise or lower the signal
How it was run: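 Differentiated HepaRG cells, serum-free induction medium, dosed 48 h in duplicate, 8 half-log concentrations from 100 uM in 0.5% DMSO. STAT3 mRNA by qRT-PCR, normalised to ACTB, GAPDH, POLR2A; bidirectional fit versus DMSO.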

[2] = read-out: solute carrier (SLCO1B1), SLCO1B1 (gene 10599); assay: LTEA_HepaRG_SLCO1B1: Life Technologies and Expression Analysis (LTEA) Assay for solute carrier (SLCO1B1) using HepaRG (AID 2283530); settings: mRNA level, 48 h; actives raise or lower the signal
How it was run: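 SLCO1B1 transcript levels were quantified by TaqMan qRT-PCR using three housekeeping genes for normalization. This followed 48 h chemical exposure (100 uM top, half-log, 8 points, 0.5% DMSO) of HepaRG liver cells, with gain or loss fitted relative to DMSO.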

[3] = read-out: sulfotransferase 2A1 (SULT2A1), SULT2A1 (gene 6822); assay: LTEA_HepaRG_SULT2A1: Life Technologies and Expression Analysis (LTEA) Assay for sulfotransferase 2A1 (SULT2A1) using HepaRG (AID 2283531); settings: mRNA level, 48 h; actives raise or lower the signal
How it was run: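 Expression change of SULT2A1, by qRT-PCR with three housekeeping-gene normalization, was scored bidirectionally versus DMSO. Cells: differentiated HepaRG, dosed in duplicate for 48 h across 8 points, highest 100 µM, half-log dilution, 0.5% DMSO.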

[4] = read-out: Transforming Growth Factor (TGFA), TGFA (gene 7039); assay: LTEA_HepaRG_TGFA: Life Technologies and Expression Analysis (LTEA) Assay for Transforming Growth Factor (TGFA) using HepaRG (AID 2283532); settings: mRNA level, 48 h; actives raise or lower the signal
How it was run: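 Differentiated HepaRG cells exposed 48 hours in serum-free induction medium, 0.5% DMSO vehicle, 8-point half-log series from 100 uM, in duplicate. TGFA mRNA by TaqMan qRT-PCR, normalised to ACTB, GAPDH, POLR2A; bidirectional fit versus DMSO.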

[5] = read-out: Transforming Growth Factor (TGFB1), TGFB1 (gene 7040); assay: LTEA_HepaRG_TGFB1: Life Technologies and Expression Analysis (LTEA) Assay for Transforming Growth Factor (TGFB1) Transporter using HepaRG (AID 2283533); settings: mRNA level, 48 h; actives raise or lower the signal
How it was run: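 TGFB1 transcript measured by qRT-PCR with normalisation to three housekeeping genes (ACTB, GAPDH, POLR2A); human HepaRG line treated in duplicate for 48 hr with an 8-point series topping at 100 uM, 0.5% DMSO vehicle, bidirectionally fitted.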

TIMP1, TIMP1 (gene 7076) = assay: LTEA_HepaRG_TIMP1: Life Technologies and Expression Analysis (LTEA) Assay for TIMP1 using HepaRG (AID 2283534); settings: mRNA level, 48 h; actives raise or lower the signal
How it was run: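 Bidirectional change in TIMP1 transcript versus 0.5% DMSO, measured by TaqMan qRT-PCR with three housekeeping genes for normalization. HepaRG human liver cells dosed 48 h in duplicate, top concentration 100 uM with half-log dilutions.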

[6] = read-out: Tumor necrosis factor receptor 1 (TNFRSF1A), TNFRSF1A (gene 7132); assay: LTEA_HepaRG_TNFRSF1A: Life Technologies and Expression Analysis (LTEA) Assay for Tumor necrosis factor receptor 1 (TNFRSF1A) using HepaRG (AID 2283535); settings: mRNA level, 48 h; actives raise or lower the signal
How it was run: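 mRNA measured by qRT-PCR (TaqMan, Fluidigm arrays) against ACTB/GAPDH/POLR2A housekeepers after 48 h chemical exposure of HepaRG cells. Top concentration 100 uM, half-log 8-point series, duplicates; vehicle 0.5% DMSO, both fit directions.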

[7] = read-out: Thyroid Hormone Responsive (THRSP), THRSP (gene 7069); assay: LTEA_HepaRG_THRSP: Life Technologies and Expression Analysis (LTEA) Assay for Thyroid Hormone Responsive (THRSP) using HepaRG (AID 2283536); settings: mRNA level, 48 h; actives raise or lower the signal
How it was run: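 Differentiated HepaRG cells treated 48 h in serum-free induction medium with 8 half-log concentrations up to 100 uM (0.5% DMSO), duplicates. THRSP mRNA by TaqMan qRT-PCR normalised to ACTB, GAPDH, POLR2A; bidirectional fit versus DMSO.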

[8] = read-out: UDP glucuronosyltransferase (UGT1A1), UGT1A1 (gene 54658); assay: LTEA_HepaRG_UGT1A1: Life Technologies and Expression Analysis (LTEA) Assay for UDP glucuronosyltransferase (UGT1A1) using HepaRG (AID 2283538); settings: mRNA level, 48 h; actives raise or lower the signal
How it was run: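 HepaRG cells, 0.5% DMSO vehicle, 48 h exposure in serum-free induction medium to 8-point half-log series topping at 100 uM, in duplicate. UGT1A1 mRNA by Fluidigm qRT-PCR, normalized to ACTB/GAPDH/POLR2A; bidirectional fit versus DMSO.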

[9] = read-out: UDP glucuronosyltransferase (UGT1A6), UGT1A6 (gene 54578); assay: LTEA_HepaRG_UGT1A6: Life Technologies and Expression Analysis (LTEA) Assay for UDP glucuronosyltransferase (UGT1A6) using HepaRG (AID 2283539); settings: mRNA level, 48 h; actives raise or lower the signal
How it was run: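 Expression was quantified by TaqMan qRT-PCR on Fluidigm arrays with ACTB/GAPDH/POLR2A normalization and bidirectional fitting against 0.5% DMSO. HepaRG cells (~100,000/well) were treated in duplicate for 48 h at eight half-log concentrations up to 100 uM in serum-free induction medium.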

[10] = read-out: X-box binding protein 1 (XBP1), XBP1 (gene 7494); assay: LTEA_HepaRG_XBP1: Life Technologies and Expression Analysis (LTEA) Assay for X-box binding protein 1 (XBP1) using HepaRG (AID 2283540); settings: mRNA level, 48 h; actives raise or lower the signal
How it was run: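 XBP1 transcript by qRT-PCR (housekeeping-normalized: ACTB, GAPDH, POLR2A) after 48 h chemical treatment of HepaRG cells, 8-point half-log series topping at 100 uM, vehicle 0.5% DMSO. Gain and loss of signal fitted relative to DMSO.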

[11] = LTEA_HepaRG_LDH_cytotoxicity: Cytotoxicity Assessment in the Life Technologies and Expression Analysis (LTEA) Assay (AID 2283563; active = hit-call score of the fitted dose curve at least 0.9, where 1 is the maximum;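 for AC50: LDH activity released into spent culture medium as a marker of cell death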)
How it was run: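 LDH release into culture medium read after 48 h chemical treatment of HepaRG cells. Duplicate wells, eight-point half-log series topping at 100 uM, 0.5% DMSO vehicle and baseline.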

[12] = TOX21_p53_BLA_p2_viability: Viability Assessment in the Tox21 HCT-116 p53 Agonism Beta-lactamase Assay, Phase 2 (AID 2283591; active = hit-call score of the fitted dose curve at least 0.9, where 1 is the maximum;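 note: compound exposure lasted 16 h at 37 °C; actives lower the ATP signal meaning cytotoxicity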)
How it was run: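 HCT116 p53-bla cells, 4000/well, dosed after 5 h plating (217-fold dilution of DMSO stocks) and incubated 16 h at 37C. Viability taken as cellular ATP by CellTiter-Glo luminescence after 30 min RT; signal loss marks cytotoxicity.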

[13] = target: Cellular tumor antigen p53 (Homo sapiens) (UniProt P04637); assay: TOX21_p53_BLA_p2_ratio: Tox21 HCT-116 p53 Agonism Beta-lactamase Assay, Ratio, Phase 2 (AID 2283592; active = hit-call score of the fitted dose curve at least 0.9, where 1 is the maximum)
Sequence of Cellular tumor antigen p53 (Homo sapiens) (P04637 whole entry, looked up): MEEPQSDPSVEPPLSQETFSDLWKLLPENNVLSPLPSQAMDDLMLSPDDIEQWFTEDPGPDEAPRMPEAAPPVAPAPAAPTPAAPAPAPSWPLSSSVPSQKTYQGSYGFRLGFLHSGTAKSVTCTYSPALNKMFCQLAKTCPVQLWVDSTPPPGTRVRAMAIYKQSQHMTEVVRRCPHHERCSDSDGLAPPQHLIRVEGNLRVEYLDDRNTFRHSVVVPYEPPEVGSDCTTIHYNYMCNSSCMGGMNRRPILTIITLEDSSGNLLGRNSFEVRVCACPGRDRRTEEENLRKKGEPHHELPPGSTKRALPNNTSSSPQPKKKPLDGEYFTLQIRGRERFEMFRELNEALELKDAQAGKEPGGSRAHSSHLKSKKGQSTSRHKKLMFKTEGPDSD
How it was run: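 Gain-of-signal p53 agonism was scored from the beta-lactamase FRET ratio (460/530 nm, 405 nm excitation) in HCT116 cells treated 16 h at 37C, 5% CO2, with DMSO serving as negative control and baseline.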

[14] = TOX21_p53_BLA_p4_viability: Viability Assessment in the Tox21 HCT-116 p53 Agonism Beta-lactamase Assay, Phase 4 (AID 2283597; active = hit-call score of the fitted dose curve at least 0.9, where 1 is the maximum;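 note: hits lower the luminescence signal meaning cytotoxicity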)
How it was run: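 Following a 16 h exposure at 37C, the treated HCT116 wells were first read for the FRET ratio. They were then lysed with CellTiter-Glo, and ATP luminescence was recorded after 30 min at room temperature.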

[15] = ATG_XTT_Cytotoxicity: Cytotoxicity Assessment in the Attagene TRANS-FACTORIAL HepG2 Assay (AID 2283584; active = hit-call score of the fitted dose curve at least 0.9, where 1 is the maximum)
How it was run: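 Viability endpoint from XTT after 24 h chemical exposure of reporter-transfected human HepG2 liver cells; signal loss fitted relative to DMSO negative control.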

[16] = TOX21_p53_BLA_p3_viability: Viability Assessment in the Tox21 HCT-116 p53 Agonism Beta-lactamase Assay, Phase 3 (AID 2283593; active = hit-call score of the fitted dose curve at least 0.9, where 1 is the maximum;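 note: cells exposed to compound for 16 h before reading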)
How it was run: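 HCT116 cells, 4000/well, dosed 5 h after plating by pin transfer (217-fold dilution from DMSO stock) and incubated 16 h at 37C, 5% CO2. Viability read as ATP luminescence with CellTiter-Glo after 30 min at room temperature.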

[17] = target: Cellular tumor antigen p53 (Homo sapiens) (UniProt P04637); assay: TOX21_p53_BLA_p3_ratio: Tox21 HCT-116 p53 Agonism Beta-lactamase Assay, Ratio, Phase 3 (AID 2283596; active = hit-call score of the fitted dose curve at least 0.9, where 1 is the maximum)
How it was run: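 HCT116 p53-bla cells (4000/well) given compound in DMSO (217-fold dilution) after 5 h, incubated 16 h at 37C. CCF4-AM substrate 2 h at room temperature; 460/530 nm emission ratio, gain fitted against DMSO.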

[18] = read-out: succinate dehydrogenase complex iron sulfur subunit B (SDHB), SDHB (gene 6390); assay: LTEA_HepaRG_SDHB: Life Technologies and Expression Analysis (LTEA) Assay for succinate dehydrogenase complex iron sulfur subunit B (SDHB) using HepaRG (AID 2283528); settings: mRNA level, 48 h; actives raise or lower the signal
How it was run: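 SDHB transcript level read by TaqMan qRT-PCR, housekeeping-normalised (ACTB, GAPDH, POLR2A), after 48 h chemical treatment of plated HepaRG cells; eight concentrations top 100 uM, half-log steps, 0.5% DMSO, duplicates; fitted both directions against DMSO.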

[19] = read-out: Cellular tumor antigen p53 (Homo sapiens) (UniProt P04637); assay: LTEA_HepaRG_TP53: Life Technologies and Expression Analysis (LTEA) Assay for Tumor Protein P53 (TP53) using HepaRG (AID 2283537); settings: mRNA level, 48 h; actives raise or lower the signal
How it was run: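 TP53 transcript measured by qRT-PCR, normalized to three housekeeping genes, after 48 h treatment of human HepaRG cultures with chemicals from 100 uM downward in half-log steps (0.5% DMSO vehicle, serum-free induction medium). Up- or down-regulation fitted against DMSO.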

Measured: AC50

Sequence of Signal transducer and activator of transcription 3 (Homo sapiens) (P40763 whole entry, looked up): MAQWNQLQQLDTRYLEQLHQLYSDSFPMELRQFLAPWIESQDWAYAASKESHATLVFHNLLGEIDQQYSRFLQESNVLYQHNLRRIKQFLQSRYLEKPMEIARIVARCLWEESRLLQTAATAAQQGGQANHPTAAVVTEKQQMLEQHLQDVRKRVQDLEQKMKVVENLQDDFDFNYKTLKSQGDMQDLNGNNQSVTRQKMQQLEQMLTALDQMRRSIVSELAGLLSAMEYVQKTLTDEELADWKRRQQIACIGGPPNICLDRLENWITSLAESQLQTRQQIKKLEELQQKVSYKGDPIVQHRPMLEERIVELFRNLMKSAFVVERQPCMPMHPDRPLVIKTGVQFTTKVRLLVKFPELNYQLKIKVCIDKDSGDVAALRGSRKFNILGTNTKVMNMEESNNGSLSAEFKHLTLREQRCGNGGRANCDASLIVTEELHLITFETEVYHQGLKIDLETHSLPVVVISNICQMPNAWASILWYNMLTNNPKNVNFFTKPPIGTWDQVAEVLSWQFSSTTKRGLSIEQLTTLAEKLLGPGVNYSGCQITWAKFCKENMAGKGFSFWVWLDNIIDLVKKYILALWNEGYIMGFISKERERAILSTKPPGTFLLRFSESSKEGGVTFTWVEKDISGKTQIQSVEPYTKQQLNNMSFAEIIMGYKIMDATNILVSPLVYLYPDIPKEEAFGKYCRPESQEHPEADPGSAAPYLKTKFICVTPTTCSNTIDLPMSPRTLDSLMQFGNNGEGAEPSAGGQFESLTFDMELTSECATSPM

O=c1c(O)c(-c2ccc(O)c(O)c2)oc2cc(O)cc(O)c12
active: [2] 86.8 µM | [8] 0.322 µM | [13] 20.2 µM [middle of 4 runs] | [14] 34.7 µM
inactive: [1] | [3] | [4] | [5] | TIMP1, TIMP1 (gene 7076) | [6] | [7] | [9] | [10] | [11] | [12] | [14]

Cc1c(C(=O)O)c(O)cc2c1C(=O)c1c(O)c([C@@H]3O[C@H](CO)[C@@H](O)[C@H](O)[C@H]3O)c(O)c(O)c1C2=O
not listed: [11] | [13] | [18] | [19]
inactive: all other assays above

O=C(O)CCCCC(=O)O
not listed: [3] | [16] | [19]
inactive: all other assays above

Nc1ccc2c(c1)C(=O)c1ccccc1C2=O
active: [2] 4.66 µM | [7] 6.08 µM | [8] 7.74 µM | [10] 10.3 µM
not listed: [3] | [6] | [9] | [19]
inactive: all other assays above

OC[C@@H](O)[C@@H](O)[C@H](O)[C@H](O)CO
not listed: [3] | [13] | [14] | [19]
inactive: all other assays above

Oc1ccc2c(c1)OC[C@@H](N1CCC(O)(c3ccc(F)cc3)CC1)[C@H]2O
not listed: [3] | [5] | [12] | [13] | [15] | [16] | [19]
inactive: all other assays above

COc1cc(-c2nc(NC(=O)c3cc4cc(C)cc(C)c4n3CC(=O)O)sc2CCC2CCCCC2)c(OC)cc1Cl
active: [1] 19.3 µM | [2] 6.78 µM | [3] 6.35 µM | [4] 60.3 µM | [5] 12.1 µM | TIMP1, TIMP1 (gene 7076) 4.26 µM | [6] 6.91 µM | [7] 6.89 µM | [19] 24.6 µM | [8] 7.32 µM | [10] 19.6 µM | [11] 9.05 µM | [12] 1.65 µM | [13] 2.2 µM | [17] 7.74 µM | [14] 2.1 µM

NCCO
not listed: [3] | [9] | [12] | [14] | [15] | [16]
inactive: all other assays above

CCCCCCC(=O)OCC
not listed: [12] | [13] | [14] | [16] | [18]
inactive: all other assays above

c1cc(-c2ccncc2)ccn1
active: [8] 50 µM
not listed: [3] | [7] | [9] | [13]
inactive: all other assays above

COc1cc(C=O)ccc1O
not listed: [5] | [16] | [18]
inactive: all other assays above

CCCCCC(=O)O
not listed: [3] | [5] | [9]
inactive: all other assays above

CC1(C)NC(=O)NC1=O
not listed: [3] | [5] | [13] | [18] | [19]
inactive: all other assays above

Cc1cccc([N+](=O)[O-])c1C
not listed: [3] | [5] | [15] | [18]
inactive: all other assays above

FC(F)(F)C(F)(F)C(F)(F)C(F)(F)C(F)(F)C(F)(F)CCI
not listed: [3] | [9] | [12] | [13] | [14] | [16] | [18] | [19]
inactive: all other assays above

Cc1cccc(Nc2cc(Cl)nc(SCC(=O)O)n2)c1C
active: [8] 50 µM
not listed: [5] | [9] | [12] | [13] | [15] | [16] | [18]
inactive: all other assays above
